Results from ChEMBL document CHEMBL1961873, “Compounds: GSK PKIS; Assays: Nanosyn kinase panel” (2012).

Key:
[1] = molecular target: T1, Ephrin type-B receptor 2 (Homo sapiens) (UniProt P29323); conditions: at 1 µM
T1 sequence (whole entry): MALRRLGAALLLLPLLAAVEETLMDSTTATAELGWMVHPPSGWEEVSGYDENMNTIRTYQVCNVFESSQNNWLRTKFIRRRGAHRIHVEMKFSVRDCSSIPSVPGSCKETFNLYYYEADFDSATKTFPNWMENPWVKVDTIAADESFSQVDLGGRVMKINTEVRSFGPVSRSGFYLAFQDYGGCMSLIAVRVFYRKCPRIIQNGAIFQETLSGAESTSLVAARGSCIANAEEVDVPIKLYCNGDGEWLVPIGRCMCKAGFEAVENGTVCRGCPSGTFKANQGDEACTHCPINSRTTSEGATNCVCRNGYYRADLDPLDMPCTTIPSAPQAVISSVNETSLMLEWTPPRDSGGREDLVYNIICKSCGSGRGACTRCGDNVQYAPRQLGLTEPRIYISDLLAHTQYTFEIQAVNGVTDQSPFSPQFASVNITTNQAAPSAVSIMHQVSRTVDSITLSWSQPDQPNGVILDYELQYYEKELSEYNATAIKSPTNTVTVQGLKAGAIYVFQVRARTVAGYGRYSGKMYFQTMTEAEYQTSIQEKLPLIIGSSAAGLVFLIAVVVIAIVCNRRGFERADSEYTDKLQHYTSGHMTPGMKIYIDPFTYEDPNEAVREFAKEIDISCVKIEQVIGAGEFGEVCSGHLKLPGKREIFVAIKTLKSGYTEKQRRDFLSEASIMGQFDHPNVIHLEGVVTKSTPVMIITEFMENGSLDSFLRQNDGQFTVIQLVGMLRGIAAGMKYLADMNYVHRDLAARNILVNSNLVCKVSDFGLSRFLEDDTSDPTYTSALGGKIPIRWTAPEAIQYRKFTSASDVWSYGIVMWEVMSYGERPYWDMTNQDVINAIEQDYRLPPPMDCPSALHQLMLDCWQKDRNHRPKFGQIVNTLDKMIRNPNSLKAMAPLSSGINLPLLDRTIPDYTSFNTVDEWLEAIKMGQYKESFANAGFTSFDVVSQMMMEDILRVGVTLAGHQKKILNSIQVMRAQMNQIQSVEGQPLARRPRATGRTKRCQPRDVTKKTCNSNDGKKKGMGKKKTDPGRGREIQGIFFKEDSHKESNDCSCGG

[2] = molecular target: T2, Ephrin type-B receptor 3 (Homo sapiens) (UniProt P54753); conditions: at 0.1 µM
T2 sequence (whole entry): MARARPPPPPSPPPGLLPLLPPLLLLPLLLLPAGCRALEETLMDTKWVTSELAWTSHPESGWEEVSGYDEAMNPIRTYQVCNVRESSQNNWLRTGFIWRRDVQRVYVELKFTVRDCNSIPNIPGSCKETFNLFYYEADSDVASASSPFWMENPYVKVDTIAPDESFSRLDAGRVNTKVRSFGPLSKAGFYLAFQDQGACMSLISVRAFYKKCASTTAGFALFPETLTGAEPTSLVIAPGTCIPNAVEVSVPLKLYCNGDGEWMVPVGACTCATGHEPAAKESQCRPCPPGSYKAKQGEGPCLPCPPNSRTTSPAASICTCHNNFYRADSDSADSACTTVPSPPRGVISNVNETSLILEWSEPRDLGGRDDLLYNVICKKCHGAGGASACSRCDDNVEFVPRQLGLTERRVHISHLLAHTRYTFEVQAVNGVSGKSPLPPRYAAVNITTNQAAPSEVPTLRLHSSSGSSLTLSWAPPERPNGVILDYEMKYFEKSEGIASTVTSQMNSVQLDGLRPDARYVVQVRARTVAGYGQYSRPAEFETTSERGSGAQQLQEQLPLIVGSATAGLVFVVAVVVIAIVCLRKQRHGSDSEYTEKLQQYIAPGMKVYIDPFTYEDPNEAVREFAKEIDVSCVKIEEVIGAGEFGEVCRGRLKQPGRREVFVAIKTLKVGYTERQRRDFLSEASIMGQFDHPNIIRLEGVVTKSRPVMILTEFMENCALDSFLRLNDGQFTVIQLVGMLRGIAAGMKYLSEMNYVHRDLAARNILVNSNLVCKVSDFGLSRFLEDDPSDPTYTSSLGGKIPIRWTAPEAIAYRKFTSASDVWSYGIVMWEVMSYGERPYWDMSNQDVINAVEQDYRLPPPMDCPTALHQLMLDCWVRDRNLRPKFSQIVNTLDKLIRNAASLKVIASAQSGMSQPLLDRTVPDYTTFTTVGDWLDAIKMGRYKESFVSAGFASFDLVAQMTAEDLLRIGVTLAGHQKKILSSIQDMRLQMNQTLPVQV

[3] = molecular target: T2, Ephrin type-B receptor 3 (Homo sapiens); conditions: at 1 µM
[4] = molecular target: T3, Ephrin type-B receptor 4 (Homo sapiens) (UniProt P54760); conditions: at 0.1 µM
T3 sequence (whole entry): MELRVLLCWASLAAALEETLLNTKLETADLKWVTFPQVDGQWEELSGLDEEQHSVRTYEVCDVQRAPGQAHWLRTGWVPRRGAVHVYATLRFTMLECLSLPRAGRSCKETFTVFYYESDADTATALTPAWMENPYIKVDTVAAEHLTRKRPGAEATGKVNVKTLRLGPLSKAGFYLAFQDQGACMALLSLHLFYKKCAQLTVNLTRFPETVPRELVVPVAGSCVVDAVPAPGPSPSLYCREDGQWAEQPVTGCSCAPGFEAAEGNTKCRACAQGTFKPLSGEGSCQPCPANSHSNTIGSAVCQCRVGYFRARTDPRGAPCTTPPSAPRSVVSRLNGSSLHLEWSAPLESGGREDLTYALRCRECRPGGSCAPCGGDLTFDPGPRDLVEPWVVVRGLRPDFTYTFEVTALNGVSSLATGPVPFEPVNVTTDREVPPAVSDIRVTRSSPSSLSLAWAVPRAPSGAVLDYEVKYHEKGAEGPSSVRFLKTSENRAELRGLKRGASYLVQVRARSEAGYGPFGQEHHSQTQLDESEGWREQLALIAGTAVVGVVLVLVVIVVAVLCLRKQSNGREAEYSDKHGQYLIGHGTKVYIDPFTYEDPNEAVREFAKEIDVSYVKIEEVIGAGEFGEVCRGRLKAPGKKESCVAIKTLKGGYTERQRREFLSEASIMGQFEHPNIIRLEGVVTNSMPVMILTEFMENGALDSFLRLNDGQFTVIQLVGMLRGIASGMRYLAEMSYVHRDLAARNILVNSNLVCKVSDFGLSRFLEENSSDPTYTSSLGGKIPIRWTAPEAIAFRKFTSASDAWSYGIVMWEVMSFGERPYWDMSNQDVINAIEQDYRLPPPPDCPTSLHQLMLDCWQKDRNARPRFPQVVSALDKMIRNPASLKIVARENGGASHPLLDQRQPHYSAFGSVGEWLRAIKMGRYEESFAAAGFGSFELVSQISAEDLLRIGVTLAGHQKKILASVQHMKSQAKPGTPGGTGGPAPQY

[5] = molecular target: T3, Ephrin type-B receptor 4 (Homo sapiens); conditions: at 1 µM
[6] = molecular target: Receptor tyrosine-protein kinase erbB-2 (Homo sapiens) (UniProt P04626); conditions: at 0.1 µM
[7] = molecular target: Receptor tyrosine-protein kinase erbB-2 (Homo sapiens) (UniProt P04626); conditions: at 1 µM
[8] = molecular target: Receptor tyrosine-protein kinase erbB-4 (Homo sapiens) (UniProt Q15303); conditions: at 0.1 µM
[9] = molecular target: Receptor tyrosine-protein kinase erbB-4 (Homo sapiens) (UniProt Q15303); conditions: at 1 µM
[10] = molecular target: Tyrosine-protein kinase Fer (Homo sapiens) (UniProt P16591); conditions: at 0.1 µM
[11] = molecular target: Tyrosine-protein kinase Fer (Homo sapiens) (UniProt P16591); conditions: at 1 µM
[12] = molecular target: Tyrosine-protein kinase Fes/Fps (Homo sapiens) (UniProt P07332); conditions: at 0.1 µM
[13] = molecular target: Tyrosine-protein kinase Fes/Fps (Homo sapiens) (UniProt P07332); conditions: at 1 µM
[14] = molecular target: Fibroblast growth factor receptor 1 (Homo sapiens) (UniProt P11362); conditions: at 0.1 µM
[15] = molecular target: Fibroblast growth factor receptor 1 (Homo sapiens) (UniProt P11362); conditions: at 1 µM
[16] = molecular target: Fibroblast growth factor receptor 2 (Homo sapiens) (UniProt P21802); conditions: at 0.1 µM
[17] = molecular target: Fibroblast growth factor receptor 2 (Homo sapiens) (UniProt P21802); conditions: at 1 µM
[18] = molecular target: Fibroblast growth factor receptor 3 (Homo sapiens) (UniProt P22607); conditions: at 0.1 µM
[19] = molecular target: Fibroblast growth factor receptor 3 (Homo sapiens) (UniProt P22607); conditions: at 1 µM
[20] = molecular target: Fibroblast growth factor receptor 4 (Homo sapiens) (UniProt P22455); conditions: at 0.1 µM;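 further: values are mean percent inhibition of FGFR4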
Sequence of Fibroblast growth factor receptor 4 (Homo sapiens) (P22455 22-802 limits assumed): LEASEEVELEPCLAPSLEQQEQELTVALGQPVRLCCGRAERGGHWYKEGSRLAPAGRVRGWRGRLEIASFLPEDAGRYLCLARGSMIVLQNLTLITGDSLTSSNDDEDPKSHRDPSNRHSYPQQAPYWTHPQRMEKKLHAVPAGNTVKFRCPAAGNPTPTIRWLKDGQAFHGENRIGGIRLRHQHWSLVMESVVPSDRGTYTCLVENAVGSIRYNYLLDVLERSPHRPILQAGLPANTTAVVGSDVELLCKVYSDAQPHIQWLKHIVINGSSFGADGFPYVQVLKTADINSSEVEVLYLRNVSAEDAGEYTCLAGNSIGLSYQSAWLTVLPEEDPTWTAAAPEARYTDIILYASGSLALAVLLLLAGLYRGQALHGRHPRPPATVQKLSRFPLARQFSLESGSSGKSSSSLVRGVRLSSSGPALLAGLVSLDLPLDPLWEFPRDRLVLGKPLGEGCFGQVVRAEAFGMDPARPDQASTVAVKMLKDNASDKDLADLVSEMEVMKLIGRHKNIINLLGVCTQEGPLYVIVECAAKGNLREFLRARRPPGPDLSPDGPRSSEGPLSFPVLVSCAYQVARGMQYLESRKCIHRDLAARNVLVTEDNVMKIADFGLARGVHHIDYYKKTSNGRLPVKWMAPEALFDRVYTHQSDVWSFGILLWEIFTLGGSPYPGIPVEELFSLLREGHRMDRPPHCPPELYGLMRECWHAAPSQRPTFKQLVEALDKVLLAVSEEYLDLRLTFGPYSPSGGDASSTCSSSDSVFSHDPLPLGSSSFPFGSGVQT

Sequence of Fibroblast growth factor receptor 3 (Homo sapiens) (P22607 23-806 limits assumed): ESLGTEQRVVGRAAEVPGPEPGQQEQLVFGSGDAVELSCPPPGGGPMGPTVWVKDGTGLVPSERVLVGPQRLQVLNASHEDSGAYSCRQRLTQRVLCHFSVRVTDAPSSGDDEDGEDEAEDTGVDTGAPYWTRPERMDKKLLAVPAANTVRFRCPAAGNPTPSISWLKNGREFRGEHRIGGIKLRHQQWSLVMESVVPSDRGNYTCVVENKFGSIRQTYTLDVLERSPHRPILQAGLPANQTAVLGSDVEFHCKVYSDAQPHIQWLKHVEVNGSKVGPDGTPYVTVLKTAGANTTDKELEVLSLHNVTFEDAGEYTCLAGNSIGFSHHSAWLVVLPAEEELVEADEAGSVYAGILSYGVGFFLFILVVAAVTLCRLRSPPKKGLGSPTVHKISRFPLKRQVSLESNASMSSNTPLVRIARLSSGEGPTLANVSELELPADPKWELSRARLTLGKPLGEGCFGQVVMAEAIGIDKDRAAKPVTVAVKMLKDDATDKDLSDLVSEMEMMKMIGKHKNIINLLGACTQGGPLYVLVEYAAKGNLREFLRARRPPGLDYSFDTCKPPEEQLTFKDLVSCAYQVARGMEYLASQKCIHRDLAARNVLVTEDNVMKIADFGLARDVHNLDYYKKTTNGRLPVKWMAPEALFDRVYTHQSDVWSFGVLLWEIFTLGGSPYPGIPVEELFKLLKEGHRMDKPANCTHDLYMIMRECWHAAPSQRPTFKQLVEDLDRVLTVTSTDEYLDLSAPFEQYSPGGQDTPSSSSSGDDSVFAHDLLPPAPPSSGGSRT
Sequence of Fibroblast growth factor receptor 2 (Homo sapiens) (P21802 22-821 limits assumed): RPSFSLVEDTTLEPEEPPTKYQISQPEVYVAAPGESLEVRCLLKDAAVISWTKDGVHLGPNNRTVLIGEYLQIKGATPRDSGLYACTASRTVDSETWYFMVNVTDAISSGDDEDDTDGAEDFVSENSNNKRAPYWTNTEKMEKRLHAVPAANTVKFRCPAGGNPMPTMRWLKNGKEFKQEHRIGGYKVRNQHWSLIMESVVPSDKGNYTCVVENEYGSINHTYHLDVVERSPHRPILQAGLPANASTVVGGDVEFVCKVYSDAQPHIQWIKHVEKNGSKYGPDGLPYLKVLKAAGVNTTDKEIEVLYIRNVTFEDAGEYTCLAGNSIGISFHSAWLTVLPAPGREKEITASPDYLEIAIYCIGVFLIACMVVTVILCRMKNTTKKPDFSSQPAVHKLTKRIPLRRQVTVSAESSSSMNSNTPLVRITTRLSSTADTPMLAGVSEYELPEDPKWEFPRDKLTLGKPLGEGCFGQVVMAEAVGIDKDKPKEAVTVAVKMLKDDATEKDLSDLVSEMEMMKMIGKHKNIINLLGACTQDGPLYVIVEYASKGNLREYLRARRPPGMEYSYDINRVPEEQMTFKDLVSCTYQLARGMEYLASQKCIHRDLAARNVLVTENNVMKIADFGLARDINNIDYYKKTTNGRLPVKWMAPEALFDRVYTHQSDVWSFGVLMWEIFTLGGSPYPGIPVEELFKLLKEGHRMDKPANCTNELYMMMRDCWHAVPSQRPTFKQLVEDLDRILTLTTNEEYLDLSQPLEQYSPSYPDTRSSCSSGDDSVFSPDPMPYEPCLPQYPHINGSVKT
Sequence of Tyrosine-protein kinase Fes/Fps (Homo sapiens) (P07332 whole entry): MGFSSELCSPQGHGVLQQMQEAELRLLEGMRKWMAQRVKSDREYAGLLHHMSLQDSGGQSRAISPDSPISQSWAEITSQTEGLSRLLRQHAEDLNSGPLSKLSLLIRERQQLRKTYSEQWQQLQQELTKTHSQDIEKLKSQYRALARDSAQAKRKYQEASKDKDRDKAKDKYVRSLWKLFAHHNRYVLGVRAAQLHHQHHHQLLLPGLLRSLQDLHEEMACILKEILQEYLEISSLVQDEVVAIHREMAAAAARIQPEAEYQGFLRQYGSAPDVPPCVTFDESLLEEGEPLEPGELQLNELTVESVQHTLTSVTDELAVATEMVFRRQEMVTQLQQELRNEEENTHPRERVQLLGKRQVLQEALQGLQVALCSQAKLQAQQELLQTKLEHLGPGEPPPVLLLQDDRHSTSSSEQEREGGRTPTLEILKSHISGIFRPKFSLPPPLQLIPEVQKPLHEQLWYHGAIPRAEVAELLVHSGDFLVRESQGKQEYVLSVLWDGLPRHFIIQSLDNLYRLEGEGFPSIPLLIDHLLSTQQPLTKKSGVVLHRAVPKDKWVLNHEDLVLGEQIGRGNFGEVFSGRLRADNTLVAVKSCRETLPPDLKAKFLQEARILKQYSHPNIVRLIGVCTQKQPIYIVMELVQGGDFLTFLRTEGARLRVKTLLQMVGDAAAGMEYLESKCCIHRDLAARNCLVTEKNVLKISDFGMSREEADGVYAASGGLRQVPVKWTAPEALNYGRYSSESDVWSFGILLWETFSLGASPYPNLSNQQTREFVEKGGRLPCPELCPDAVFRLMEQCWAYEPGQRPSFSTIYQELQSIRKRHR
Sequence of Receptor tyrosine-protein kinase erbB-2 (Homo sapiens) (P04626 whole entry): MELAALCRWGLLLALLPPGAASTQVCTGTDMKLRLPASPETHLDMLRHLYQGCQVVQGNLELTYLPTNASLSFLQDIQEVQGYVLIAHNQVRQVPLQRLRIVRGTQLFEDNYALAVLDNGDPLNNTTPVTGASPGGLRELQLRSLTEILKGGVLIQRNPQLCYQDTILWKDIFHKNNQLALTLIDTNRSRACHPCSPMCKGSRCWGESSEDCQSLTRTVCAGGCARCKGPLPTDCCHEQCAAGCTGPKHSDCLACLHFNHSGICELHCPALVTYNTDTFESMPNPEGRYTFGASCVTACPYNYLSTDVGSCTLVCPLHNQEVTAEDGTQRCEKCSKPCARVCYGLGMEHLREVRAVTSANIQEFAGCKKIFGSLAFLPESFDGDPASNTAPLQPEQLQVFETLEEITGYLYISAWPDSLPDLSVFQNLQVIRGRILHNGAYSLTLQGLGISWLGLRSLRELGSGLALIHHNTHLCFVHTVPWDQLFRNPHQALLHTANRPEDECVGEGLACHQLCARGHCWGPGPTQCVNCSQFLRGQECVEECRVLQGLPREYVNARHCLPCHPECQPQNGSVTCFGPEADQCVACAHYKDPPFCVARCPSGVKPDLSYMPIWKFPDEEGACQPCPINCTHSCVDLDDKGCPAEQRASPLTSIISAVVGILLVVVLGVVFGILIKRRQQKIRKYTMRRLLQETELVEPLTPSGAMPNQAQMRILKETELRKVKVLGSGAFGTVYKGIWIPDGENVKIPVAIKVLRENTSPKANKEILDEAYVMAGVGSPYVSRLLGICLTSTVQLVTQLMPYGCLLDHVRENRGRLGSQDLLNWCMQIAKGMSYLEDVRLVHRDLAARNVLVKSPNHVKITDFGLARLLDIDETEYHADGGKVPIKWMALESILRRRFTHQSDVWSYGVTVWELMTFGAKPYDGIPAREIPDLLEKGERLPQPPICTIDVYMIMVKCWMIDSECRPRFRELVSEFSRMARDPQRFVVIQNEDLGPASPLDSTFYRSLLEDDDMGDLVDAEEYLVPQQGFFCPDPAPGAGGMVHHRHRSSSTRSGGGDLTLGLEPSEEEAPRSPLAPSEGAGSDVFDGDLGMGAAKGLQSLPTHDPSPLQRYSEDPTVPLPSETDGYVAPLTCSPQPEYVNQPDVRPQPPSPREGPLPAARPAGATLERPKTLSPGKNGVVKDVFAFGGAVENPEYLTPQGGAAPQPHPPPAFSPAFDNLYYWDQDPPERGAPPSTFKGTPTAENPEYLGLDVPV

SMILES	inhibition [1] [%]	inhibition [2] [%]	inhibition [3] [%]	inhibition [4] [%]	inhibition [5] [%]	inhibition [6] [%]	inhibition [7] [%]	inhibition [8] [%]	inhibition [9] [%]	inhibition [10] [%]	inhibition [11] [%]	inhibition [12] [%]	inhibition [13] [%]	inhibition [14] [%]	inhibition [15] [%]	inhibition [16] [%]	inhibition [17] [%]	inhibition [18] [%]	inhibition [19] [%]	inhibition [20] [%]
COc1cccc(-n2ncc3c(N/N=C/c4cccc(F)c4)ncnc32)c1	4.03	0.95	-0.77	-0.91	0.63	1.57	-0.99	1.08	2.68	2.76	3.05	1.31	0.83	-2.97	-3.18	-3.24	-0.48	0.54	-0.4	-3.35
O=C1NC(=O)C(c2cccc(Cl)c2)=C1Nc1ccc(O)c(Cl)c1	-8.35	2.73	-5.14	1.15	-0.03	0.29	-5.89	5.49	6.06	3.79	5.56	0.55	1.14	-2.65	6.97	3.82	32.5	4.37	21.3	-2.1
CCn1c(-c2nonc2N)nc2cncc(C(=O)N3CC[C@H](N)C3)c21	6.1	6.62	4.88	6.15	2.54	4.24	7.27	13.3	17.8	1.22	3.76	2.6	2.26	0.26	1.87	2.48	4.96	3.72	2.58	-6.25
NS(=O)(=O)c1cccc(-c2ccc3c(NC(=O)C4CC4)n[nH]c3c2)c1	-0.57	-3.25	-3.05	-1.93	-1.01	-3.46	-5.29	-3.96	-3.93	1.7	3.76	-3.2	-4	0.33	-2.92	-1.77	-1.15	-0.12	0.44	0.21
CNC(=O)c1cncc(/C=C/c2c(Cl)cccc2Cl)c1	29.2	-2.12	2.92	2.4	74.1	3.2	3.13	-0.22	8.83	0.6	5.39	2.89	4.62	1.94	-1.56	3.82	7.15	5.62	1.39	1.14
[O-][S+]1CCN(Cc2ccc(-c3ccc4ncnc(Nc5ccc(OCc6ccccc6)c(F)c5)c4c3)o2)CC1	-0.23	3.15	1.61	0.35	2.22	20.4	75.1	68.7	88.7	3.77	6.08	1.91	3.4	2.71	-2.34	1.34	3.9	3.41	2.82	0.38
N#Cc1c(NC(=O)c2cccc3ccccc23)sc2c1CCCC2	6.91	5.39	3.56	3.79	3.28	1.65	-0.24	6.37	8.55	2.88	1.93	2.2	2.36	0.22	2.06	1.68	4.84	5.84	4.55	-2.84
COc1cc2c(cc1Nc1nc(N3CCc4ccccc43)c3cc[nH]c3n1)N(C(=O)CN(C)C)CC2	9.31	2.82	0.49	1	0.73	1.22	-0.36	6.72	6.14	66.2	85.2	39.9	62.3	2.98	-1.36	0.56	6.55	3.52	0.84	-1.03
CC1=C(C(=O)Nc2ccc3[nH]ncc3c2)C(c2ccc(Cl)c(Cl)c2)CC(=O)N1 (centres undefined)	12.5	3.28	2.88	1.18	1.59	0.3	0.63	8.29	17.8	1.45	1.24	1.63	2.35	0.69	8.25	0.22	20.4	2.17	14.1	1.31
CN(C)c1cc2c(Nc3ccc4nc(Cc5ccccc5)[nH]c4c3)ncnc2cn1	15.3	4.07	4.22	4.92	3.25	20	67.7	101	99.7	5.55	10.5	3.37	3.11	8.38	15.2	5.58	10.4	7.84	11.4	2.81
Cc1nn(C)c2cc(N(C)c3ccnc(Nc4cccc(S(N)(=O)=O)c4)n3)ccc12	37.8	5.14	4.43	7.86	39.6	3.03	10.1	11	29.3	4.27	35.8	2.04	6.14	-0.21		5.4	20.7	3.96	11.4	-9.61
O=C(Nc1n[nH]c2nc(-c3ccco3)c(Br)cc12)C1CC1	5.48	4.64	3.95	2.69	3.48	1.49	-3.9	10.1	15.8	1.93	0.63	2.91	3.27	1.76	5.28	2.01	7.9	6.29	7.26	-0.77
NC(=O)c1cccc(Nc2nccc(Nc3cccc4[nH]ncc34)n2)c1	77.8	-3.41	4.33	22.2	72.1	-4.62	2.08	-6.41	-1.88	3.13	21.9	-2.33	10.9	-5.24	9.11	-1.94	13.1	-3.38	4.68	1.28
